Drawing on PubChem BioAssay, this text covers z-score for 14 compounds.

The source made the active and inactive calls.

Assay [1] is described as follows: A549 cell viability effects, profiling panel, calcein-AM fluorescence, 48 h, basal (AID 1162). As to conditions: higher = more signal.
The nature of assay [2]: adipocyte viability effects, profiling panel, cell-based, 3T3-L1 adipocytes, calcein-AM fluorescence, 48 h, basal (AID 1163). As to conditions: 3T3-L1 adipocytes viability, higher = more signal.
Assay [3] in a line: HepG2 cell viability effects, profiling panel, calcein-AM fluorescence, 48 h, basal (AID 1164). To be noted: higher = more signal.
The nature of assay [4]: MM1S cell viability effects, profiling panel, calcein-AM fluorescence, 48 h, basal (AID 1165).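 Also: viability of MM1S multiple myeloma cells under basal unstimulated conditions.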 To be noted: higher = more signal.
Assay [5] in a line: basal RPMI8226 viability, no added stimulus, profiling panel, cell-based, calcein-AM fluorescence, 48 h, PK04 Diversity Set (AID 1166).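 Also: cells grown under basal conditions without added stimulus.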 As to conditions: RPMI8226 myeloma viability, higher = more signal.
A short description of assay [6]: basal HepG2 mitochondrial membrane potential changes, profiling panel, cell-based, JC-1 fluorescence, 24 h, 100 nL compound (AID 1167). To be noted: higher = more signal.
Assay [7] in a line: basal 3T3-L1 adipocyte mitochondrial potential changes, profiling panel, cell-based, JC-1 fluorescence, 3T3-L1 adipocytes, 24 h, 100 nL compound (AID 1168). As to conditions: JC-1 mitochondrial fluorescence, higher = more signal, called active from +8 up or from −8 down.
Assay [8] in a line: basal RPMI8226 mitochondrial membrane potential changes, profiling panel, cell-based, JC-1 fluorescence, 24 h, 100 nL compound (AID 1169). As to conditions: RPMI8226 myeloma, JC-1 mitochondrial potential fluorescence, higher = more signal.
Assay [9] is described as follows: basal MM1S mitochondrial membrane potential changes, profiling panel, cell-based, JC-1 fluorescence, 24 h, 100 nL compound (AID 1170). As to conditions: higher = more signal.
A short description of assay [10]: A549 lung cancer cell viability effects, profiling panel, resazurin fluorescence, 24 h, PK04 Diversity Set (AID 1171). As to conditions: higher = more signal, called active from +8 up or from −8 down.
Also: test concentration not given here.

As for `COc1cc(CO)cc(I)c1O[C@H]1C=C(C(=O)NCCO)C[C@@H](N(CC2CCCCC2)C(=O)c2cc3ccccc3oc2=O)[C@@H]1O`, the z-score is 0.846 in [1]; -0.5 in assay [2]; 0.206 in assay [3]; 1.01 in [4]; -1.1 in assay [5]; 0.919 in [6]. The z-score in assay [7] is -0.294 (inactive); in assay [8] it was -0.806; in assay [9] it was -0.467; in assay [10], -0.206 (inactive).
On to `CC(C)C[C@@H]1NC(=O)[C@H]2C[C@@H](C(=O)NCCCCCC[N+](C)(C)C)[C@@H](c3ccc(O)cc3)N2C1=O`, for which the z-score was -0.547 in [1]; -0.304 in assay [2]; -1.01 in assay [3]; -0.0171 in [4]; 0.0824 in [5]; -0.575 in assay [6]. Besides, the z-score was 0.177 (inactive) in [7], -0.342 in assay [8], -0.958 in assay [9] and 1.09 (inactive) in assay [10].
As to `C=C(COC)/C(=C/C[C@H](OC(C)=O)c1ccc(OCCO)cc1)c1cnc2ccccc2c1`, the z-score in assay [1] was 0.373; in [2], 1.18; in [3], -0.141; in [4], -1.53; in [5], 1.07; in assay [6] it was 2.07. Further, the z-score in assay [7] is 1.2 (inactive); in assay [8] it was 0.23; in assay [9], 0.278; in assay [10], 0.715 (inactive).
Turning to `C=CC[C@]1(C(=O)N2CCCCC2)N=C(c2ccc(OCCCO)cc2)O[C@H]1c1ccccc1N=[N+]=[N-]`, the z-score in [1] was -0.871; in [2], 1.65; in [3], -0.715; in assay [4] it was -1.56; in [5], -2.55; in assay [6], 0.654. Moreover, the z-score is 0.866 (inactive) in assay [7], -1.17 in [8], -0.511 in assay [9] and -1.19 (inactive) in assay [10].
As to `COc1ccc(C(=O)Nc2ccc(CN3C(=O)[C@]4(O[C@H](CCn5cc(CCO)nn5)[C@@H]([Si](C)(C)c5ccc(OC)cc5)[C@@H]4C)c4ccccc43)cc2)cc1`, the z-score was -3.11 in assay [1]; -0.616 in assay [2]; -4.54 in assay [3]; -2.68 in assay [4]; -4.37 in assay [5]; 1.17 in assay [6]. Further, the z-score was 1.3 (inactive) in assay [7], -1.1 in [8], -1.8 in assay [9] and -3.05 (inactive) in assay [10].
In the case of `COCCOC(=O)N1C(=O)[C@@]2(c3cc(C#CCC(C(=O)OC)C(=O)OC)ccc31)[C@H](C(=O)N1CCN(c3ncccn3)CC1)[C@H]1C(=O)O[C@H](c3ccccc3)[C@H](c3ccccc3)N1[C@@H]2c1ccc(O)cc1`, the z-score in assay [1] was 1.65; in assay [2] it was -0.287; in [3] it was 2.17; in assay [4], 0.613; in [5], -0.188; in assay [6], 0.88. Further, the z-score is 2.64 (inactive) in assay [7], -0.203 in assay [8], -0.0423 in assay [9] and 0.0359 (inactive) in [10].
As for `C=CCC(OC(C)=O)[C@@H]1[C@@H](N(Cc2ccc(-c3ccccc3)cc2)C(=O)c2ccc(-c3ccccc3)cc2)c2cc(OCCCO)ccc2N1C(=O)Cc1ccc(OC)cc1` (stereo not given in full), the z-score was -0.111 in assay [1]; 0.6 in assay [2]; 0.551 in assay [3]; -0.769 in assay [4]; -0.904 in assay [5]; 0.424 in assay [6]. Moreover, the z-score in assay [7] is -0.972 (inactive); in assay [8] it was -0.0615; in [9], -0.142; in assay [10], 0.78 (inactive).
Consider `COCCCNC(=O)[C@@]1(Sc2ccc(C)cc2)CC(=O)N(Cc2cc(C(F)(F)F)cc(C(F)(F)F)c2)[C@@H]1c1ccc(CO)cc1I`, for which the z-score in assay [1] was 0.697; in assay [2], 1.34; in assay [3], -0.632; in [4] it was -2.24; in [5], -2.34; in [6], 0.0901. Further, the z-score was 0.135 (inactive) in assay [7], -0.00613 in assay [8], -0.315 in [9] and 0.555 (inactive) in [10].
Take `COC(=O)C[C@H]1O[C@]2(C(=O)N(Cc3ccccc3)c3ccc(I)cc32)[C@@H](C)[C@@H]1[Si](C)(C)c1ccc(OC)cc1`: the z-score in assay [1] was -0.344; in assay [2], 1.02; in [3], 0.638; in assay [4], -0.077; in assay [5], -1.22; in assay [6], 2.66. In addition, the z-score in assay [7] is -1.07 (inactive); in [8], -0.226; in assay [9], 0.211; in assay [10], -0.923 (inactive).
Take `COC(=O)Cn1c(C(=O)N2CCCC2)cc2c1C[C@H]1CN(C(=O)c3ccccc3)[C@@](Cc3ccccc3)(C(=O)OC)[C@@H]21`: the z-score in [1] is -0.162; in assay [2], 0.0052; in [3] it was 0.513; in assay [4], 0.875; in assay [5], -0.256; in [6], 0.876. Moreover, the z-score in [7] was 0.385 (inactive); in assay [8], -0.0618; in assay [9], -1.25; in [10] it was 0.359 (inactive).
Consider `C#CCCCON=C1C[C@@H](O)[C@@H](O)[C@@H]2[C@@H]3C(=O)N(Cc4ccc5c(c4)OCO5)C(=O)[C@@H]3CC[C@@H]12`, for which the z-score was 0.347 in assay [1]; -1.2 in assay [2]; -0.61 in [3]; 1.03 in assay [4]; 0.351 in assay [5]; 0.722 in assay [6]. The z-score was 1.44 (inactive) in assay [7], 0.412 in assay [8], -1.46 in assay [9] and 0.414 (inactive) in assay [10].
On to `CCCC[C@H]1OB(O)C[C@H]2C1=C(COC)C[C@H]1C(=O)N(Cc3ccccc3)C(=O)[C@H]12`, for which the z-score in [1] was 0.485; in assay [2], 0.938; in [3], -0.0393; in [4], 0.405; in assay [5], -0.537; in assay [6], 0.987. The z-score in assay [7] is 0.835 (inactive); in assay [8], 0.361; in assay [9], 1.46; in assay [10], 0.272 (inactive).
Regarding `CCc1cccc(NC(=O)O[C@H]2[C@H](OC(=O)Nc3ccccc3)[C@@H](OC(=O)Nc3ccccc3)[C@@H](OC)O[C@@H]2CO)c1`, the z-score was -2.42 in assay [1]; 1.1 in assay [2]; -4.04 in [3]; -3.01 in [4]; -4.29 in assay [5]; -0.501 in assay [6]. For the same compound, the z-score in assay [7] was 0.963 (inactive); in [8], -1.21; in assay [9], -1.53; in assay [10] it was -4.14 (inactive).
With `NC(=O)NCC#Cc1ccc2c(c1)[C@]1(C(=O)N2)[C@H](C(N)=O)[C@H]2C(=O)O[C@H](c3ccccc3)[C@H](c3ccccc3)N2[C@@H]1c1ccccc1OCCO`, the z-score in assay [1] is -1.23; in assay [2] it was 0.634; in assay [3] it was -0.945; in assay [4] it was -0.211; in [5], -0.186; in assay [6], -1.01. For the same compound, the z-score in assay [7] is -0.287 (inactive); in assay [8], -1.05; in assay [9], -0.386; in assay [10], 0.79 (inactive).
